Reference: PubChem BioAssay (NCATS)
Inconclusive results are not listed. Values without a mark were called inactive. Calls of active or inactive are those of the source. The call rests on the fitted dose curve; in most records, active means well fitted cell-killing curve with a large enough effect; inconclusive means small, poorly fitted or top-dose-only effect, or effect the other way; inactive means no such curve, though single readings can be large or run the other way.

Assay: Quantitative High-Throughput drug screen in 47 multiple myeloma cell lines against the NCATS MIPE library collection: L363_DSMZ cell viability assay (AID 1918984); further: nearly all actives have a fitted effect of over 40% in size
Conditions: L363 myeloma viability, CellTiter-Glo ATP luminescence, 48 h; series mostly up to 45.8 µM; viability (% of control): at the top concentration
Method in brief: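 500 cells/well per myeloma line exposed to pinned MIPE 4.0 compounds for 48 h at 37 °C, 5% CO2. Viability read as ATP by CellTiter-Glo luminescence, normalised to DMSO-only (100%) and media-only (0%) wells.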
Potency means the concentration at half of the fitted maximal effect.

SMILES	Potency	viability (% of control)
COc1cccc2c1CCCC2CCCN1CCN(C2CCCCC2)CC1 (centres undefined)	16.6 µM (active)	–
Cc1cccc(Nc2nc(-c3ccncc3)cs2)c1	18.7 µM (active)	–
CC=C(C)C(=O)O[C@H]1C(C)=C[C@]23C(=O)[C@@H](C=C(CO)[C@@H](O)[C@]12O)[C@H]1[C@@H](C[C@H]3C)C1(C)C	4.69 µM (active)	–
C=C1C(=O)OC(CCCCCCCC)C1C(=O)O (centres undefined)	–	110%
O=c1cc(-c2ccccc2)oc2cc(O)c(O)c(O)c12	–	120%
O=C1NC(=O)C(=Cc2ccc(-c3ccc(F)cc3)o2)S1	3.72 µM (active)	–
COc1ccc(C2CC(c3ccccc3)=NN2c2ccc(S(N)(=O)=O)cc2)cc1 (centres undefined)	16.6 µM (active)	–
CC[C@@H]1C=C(C)C[C@H](C)C[C@H](OC)[C@H]2O[C@@](O)(C(=O)C(=O)N3CCCC[C@@H]3C(=O)O[C@H](C(C)=C[C@@H]3CC[C@H](Cl)[C@H](OC)C3)[C@H](C)[C@@H](O)CC1=O)[C@H](C)C[C@H]2OC	10.5 µM (active)	–
CC(C)C(=O)Nc1ncc(-c2cc(C(F)F)nn2-c2c(Cl)cccc2Cl)s1	8.33 µM (active)	–
CO[C@H]1C[C@@H]2CC[C@@H](C)[C@@](O)(O2)C(=O)C(=O)N2CCCC[C@@H]2C(=O)O[C@H]([C@@H](C)C[C@@H]2CC[C@H](O)[C@H](OC)C2)CC(=O)[C@H](C)C=C(C)[C@@H](O)[C@@H](OC)C(=O)[C@H](C)C[C@H](C)C=CC=CC=C1C	–	31.9%
NC(=O)NN=Cc1ccc([N+](=O)[O-])o1	23.5 µM (active)	–
CC=CCC=CCCC(=O)[C@H]1O[C@@H]1C(N)=O	18.7 µM (active)	–
CC(=O)Oc1cc2c(s1)CCN(C(C(=O)C1CC1)c1ccccc1F)C2 (centres undefined)	0.935 µM (active)	–
CCCCCNC(=O)N1CCC(CN(Cc2ccc(Cl)cc2)Cc2ccc([N+](=O)[O-])s2)C1 (centres undefined)	20.9 µM (active)	–
